Consider 87 molecules from PubChem BioAssay AID588689 (Southern Research Specialized Biocontainment Screening …, 2011).

This test has as its target Genome polyprotein (Dengue virus type 2 (strain 16681-PDK53)) (UniProt P29991). Nature of the test: Dengue-2 NS5 methyltransferase inhibitors, primary screen, biochemical, confirmation dose response (AID 588689). Particulars: Dengue-2 NS5 methyltransferase capping enzyme assay, at 25 µM, stronger effect = higher value.
[1] abbreviates: measured here: pilot screen replicate inhibition.

Among all 340,000 compounds or so, about 1,000 (0.29%) were called active. Rule as the data show it: inconclusive = inhibition above about 29% without an active follow-up result; inactive = below that. These entries were drawn from the full list. Potency and affinity values are given separately.

As a reminder, the inhibition is the drop in the measured response relative to a control, in per cent. As to `Cc1ncc(C(O)c2ccc(N(C)C)cc2)n1Cc1ccccc1` (centres undefined), the inhibition was 0% (inactive).
On the same count and under the same terms, the figure for `CC(C)C(C(=O)NC1CCCC1)N(Cc1ccco1)C(=O)CNS(=O)(=O)c1ccccc1` (centres undefined) is -8.96% (inactive); for `CCn1c(=O)n(CC)c2cc(N3CCCC3)c(NC(=O)c3ccc(OC)c(Br)c3)cc21` it is -2.72% (inactive).
Take `O=c1ccc(-c2ccc(S(=O)(=O)NCc3cccc(Br)c3)s2)n[nH]1`: the inhibition was -1.36% (inactive).
Still for that read-out and setting: in the case of `CCCCNC(=O)CN(Cc1ccco1)S(=O)(=O)c1ccc(C(C)=O)cc1` it was -2.95% (inactive); in that of `O=C(O)CC1CCC(=C(Cl)Cl)C1` (centres undefined), 4.83% (inactive); in that of `Cc1ccc(S(=O)(=O)N(CC(=O)Nc2cccc(C(F)(F)F)c2)C(=O)N2CCN(C)CC2)cc1`, -4.32% (inactive).
On the same count and under the same terms, the figure for `CCn1c(SCC(=O)NC)nnc1C(C)C` is 4.79% (inactive).
In the case of `Cc1ccccc1-c1c(C)oc2cc(O)ccc2c1=O`, the inhibition is 1.35% (inactive).
On the same count and under the same terms, the figure for `COCCN(C(=O)COC(=O)CCc1ccccc1)c1c(N)n(Cc2ccccc2)c(=O)[nH]c1=O` is 0% (inactive); for `O=C(O)CCn1cc(/C=C\C(=O)c2ccc(Cl)cc2)c(-c2cccc(Br)c2)n1` it is 26% (inactive).
Same read-out and setting: in the case of `O=C(O)CCn1cc(/C=C/C(=O)c2ccc(Cl)cc2)c(-c2ccc(Br)cc2)n1` it was 12.8% (inactive).
Still for that read-out and setting: in the case of `CCOc1ccc(NC(=O)CSc2nc(C3CC3)nc3ccccc23)cc1` it was 15.3% (inactive).
With `CCOC(=O)c1c(NC(=O)C(Sc2ccccc2)c2ccccc2)sc(C(N)=O)c1C` (centres undefined), the inhibition is 2.74% (inactive). Moreover, the inhibition under setting [1] stood at 3.33%.
`O=c1c2ccccc2[nH]c(=S)n1-c1cccc(S(=O)(=O)N2CCCC2)c1`: the inhibition is -8.01% (inactive).
Still for that read-out and setting: in the case of `CC[C@H](C)/C=C(C)/C=C/C1=CC2=CC(=O)[C@]3(C)OC(=O)[C@@H](C(C)=O)[C@@H]3C2=CO1` it was 7.68% (inactive); in that of `CCC(C)/C=C/C1=CC2=C(Cl)C(=O)C3(C)OC(=O)C(C(=O)C(C)C(C)O)C3C2=CO1` (centres undefined), 4.35% (inactive).
Consider `O=C(Cn1ncc2c([nH]c3ccccc32)c1=O)NCCCN1CCN(c2ccccc2)CC1`, for which the inhibition is 0% (inactive).
The same measure, in the same setting: in the case of `C=CCn1cc(C(=O)NCC2CCCO2)c(=O)c2cc(S(=O)(=O)N3CCCCCC3)ccc21` (centres undefined) it was -3.55% (inactive).
On the same count and under the same terms, the figure for `S=c1[nH]nc(Cc2cccs2)n1-c1ccccc1` is -2.82% (inactive); for `CC(C)(C)c1nnc(NC(=O)C2CCN(c3ncccn3)CC2)s1` it is -2.45% (inactive); for `CC1=NN(c2ccc([N+](=O)[O-])cc2)C(=O)/C1=C\N(C)C` it is -9.46% (inactive).
Take `COc1cc(/C=C2/SC(=O)NC2=O)ccc1Oc1ccc([N+](=O)[O-])cc1[N+](=O)[O-]`: the inhibition is 23.6% (inactive).
The same measure, in the same setting: the figure for `O=C(c1ccccc1)c1ccc(Oc2ccc([N+](=O)[O-])cc2[N+](=O)[O-])cc1` is -2.33% (inactive).
As to `COc1cc(/C=C2/C(=O)N(c3ccc(C)c(C)c3)N=C2C)cc([N+](=O)[O-])c1O`, the inhibition is 9.88% (inactive). Moreover, under setting [1], the inhibition is -3.04%.
In the case of `O=C(c1ccc(Cl)s1)N1CCc2ccccc21`, the inhibition was -1.37% (inactive).
Still for that read-out and setting: in the case of `O=C(CCN1CCCCC1=O)NC1CCCN(Cc2ccc(Cl)cc2)C1` (centres undefined) it was -5.2% (inactive).
As for `Cc1ccc(Oc2ccccc2/C=C2\SC(=O)N(C)C2=O)cc1`, the inhibition was 0% (inactive). Moreover, the inhibition under setting [1] was determined as 5.03%.
Regarding `O=C1NC(=O)/C(=C/c2ccccc2Oc2ccc(Cl)cc2)S1`, the inhibition is -4.16% (inactive).
The same measure, in the same setting: in the case of `CN1C(=O)/C(=C/c2ccccc2OCc2ccc(F)cc2)N(C)C1=S` it was -7.89% (inactive); in that of `O=C1NC(=O)/C(=C\c2ccccc2Oc2ccc(F)c(F)c2)S1`, 24.6% (inactive).
The same measure, in the same setting: the figure for `CCOC(=O)CN(C(=O)CNC(=O)c1ccco1)C(C(=O)NC1CCCC1)c1ccccc1OCC` (centres undefined) is -1.62% (inactive).
As to `NS(=O)(=O)c1ccc(CCNC(=O)CCNS(=O)(=O)c2ccccc2C(F)(F)F)cc1`, the inhibition was 0% (inactive).
Still for that read-out and setting: the figure for `C/C(=N\NS(=O)(=O)c1ccccc1)c1cccc(NC(=O)c2cccc(Cl)c2)c1` is -5.93% (inactive); for `COc1cccc(NC(=O)CN(C)C(=O)CN2C(=O)c3ccc([N+](=O)[O-])cc3C2=O)c1` it is -7.27% (inactive).
Same read-out and setting: in the case of `CS(=O)(=O)c1ccc(C(=O)OCC(=O)c2ccc(Cl)s2)cc1` it was 4.34% (inactive); in that of `CCCCCNC(=O)C1CCC(Cn2c(=S)[nH]c3ccccc3c2=O)CC1` (centres undefined), -0.74% (inactive); in that of `COc1cccc(Nc2ccccc2C(=O)O)c1`, -2.96% (inactive).
For the molecule `O=C(O)c1ccccc1Nc1ccccc1C(=O)O`, the inhibition is 4.09% (inactive).
On the same count and under the same terms, the figure for `COc1ccccc1/C(C)=N/NC(=O)c1nnn(-c2nonc2N)c1C(C)C` is -2.62% (inactive).
Turning to `CC(=O)N1CCc2c(sc(NC(=O)c3cccc(N4C(=O)CCC4=O)c3)c2C(N)=O)C1`, the inhibition was -10.4% (inactive).
Still for that read-out and setting: the figure for `O=Cc1ccc(C(=O)O)cc1` is -0.73% (inactive); for `Cc1cccc(N2C(=O)/C(=C\c3ccc(C(=O)O)cc3)c3ccccc3C2=O)c1` it is 25% (inactive).
`Cn1nc(-c2ccc(Cl)cc2)cc1NC(=O)Nc1ccccc1`: the inhibition was -6.13% (inactive).
Consider `COc1ccc(CN(C)C(=O)Cn2cnc3c(OCc4ccccc4)ncnc32)cc1OC`, for which the inhibition is 3.64% (inactive). For the same molecule, under setting [1], the inhibition came to 2.12%.
On to `O=C1c2cccc3cccc(c23)C(=O)N1CCN1CCN(CC(O)COc2ccccc2)CC1` (centres undefined), for which the inhibition was 1.28% (inactive).
For the molecule `COc1ccc(C)cc1NC(=O)CN1CCN(c2ccccn2)CC1`, the inhibition was -3.92% (inactive).
Same read-out and setting: the figure for `Cn1c(=O)c2[nH]c(-c3ccccc3Cl)c(O)c2n(C)c1=O` is -9.85% (inactive).
`CC(=O)Nn1cc2c(c1-c1ccccc1)c(=O)n(C)c(=O)n2C`: the inhibition was -11.6% (inactive). Further, the inhibition under setting [1] is -4.71%.
In the case of `CSc1nc(C=Nc2ccccc2Cl)c(O)n1Cc1cccc(Cl)c1`, the inhibition was -15.4% (inactive).
The same measure, in the same setting: in the case of `CCc1nnc(SCC(=O)Nc2ccc3c(c2)OCO3)n1CC` it was 2.59% (inactive); in that of `COc1cc(/C=C/c2ccc3cccc(O)c3n2)c(Br)cc1O`, -37.2% (inactive); in that of `COc1cc(C=C2C(=O)c3ccccc3C2=O)ccc1O`, 25.4% (inactive).
The same measure, in the same setting: the figure for `CCCCN1C(=O)NC(NS(=O)(=O)c2ccc(N)cc2)(C(F)(F)F)C1=O` (centres undefined) is 1.6% (inactive).
For `CC#CCN1C=C(C(=O)OCC)C(C)N(Cc2ccc(Br)cc2)S1(=O)=O` (centres undefined), the inhibition was 3.64% (inactive). Moreover, the inhibition under setting [1] was -3.33%.
Turning to `COc1ccccc1N1CCN(C2CC(=O)N(c3ccc(F)cc3)C2=O)CC1` (centres undefined), the inhibition was 10.3% (inactive).
With `CCN(CC)C1CC(=O)N(c2ccc(Br)cc2)C1=O` (centres undefined), the inhibition is -14.3% (inactive).
On the same count and under the same terms, in the case of `CCCCOc1ccc(N2C(=O)CC(N(O)c3ccccc3)C2=O)cc1` (centres undefined) it was -3.24% (inactive); in that of `COc1ccccc1N1C(=O)CC(N(O)c2ccccc2)C1=O` (centres undefined), -4.6% (inactive).
Still for that read-out and setting: the figure for `CC(=O)c1ccc(C(=O)N(C)C2CCCN(Cc3ccccc3F)C2)s1` (centres undefined) is -12.1% (inactive); for `Cc1ccc(S(=O)(=O)Nc2nc(-c3ccccc3)cs2)cc1` it is 23% (inactive); for `O=S(=O)(Nc1nc(-c2ccccc2)cs1)c1cccc(C(F)(F)F)c1` it is 19.9% (inactive).
The same measure, in the same setting: in the case of `COc1ccc(-c2csc(NS(=O)(=O)c3ccc([N+](=O)[O-])cc3)n2)cc1` it was 19.5% (inactive); in that of `Cc1ccc(S(=O)(=O)Nc2ccccc2C(=O)Nc2nc(-c3ccc(F)cc3)cs2)cc1`, 0.64% (inactive); in that of `COc1ccc(S(=O)(=O)N2CCCC2C(=O)NCc2cccs2)cc1` (centres undefined), -17.2% (inactive).
In the case of `CCOc1ccc(S(=O)(=O)N2CCCCC2)c2ccccc12`, the inhibition was -5.6% (inactive).
Same read-out and setting: the figure for `CCc1cccc(C)c1NC(=O)CSc1nc2ccccc2n1CC(=O)N(C)C` is -2.07% (inactive).
On to `O=C(O)COc1ccccc1/C=N/NC(=O)c1cc(-c2ccc(F)cc2)nc2ccccc12`, for which the inhibition is 1.48% (inactive).
Regarding `O=C(O)COc1ccccc1/C=N/NC(=O)c1cc(-c2ccccc2)nc2ccccc12`, the inhibition was 7.47% (inactive).
On the same count and under the same terms, the figure for `CCN(CC)S(=O)(=O)c1ccc(N/N=C/c2ccccc2OCC(=O)O)c([N+](=O)[O-])c1` is 13.7% (inactive); for `COc1ccccc1NS(=O)(=O)c1cccc(C(=O)N/N=C/c2ccccc2OCC(=O)O)c1` it is -8.38% (inactive); for `O=C(O)COc1ccccc1/C=N/Nc1ccc(S(=O)(=O)N2CCOCC2)cc1[N+](=O)[O-]` it is 6.86% (inactive).
Consider `Cc1ccc(NS(=O)(=O)c2ccc(N/N=C/c3ccncc3)c([N+](=O)[O-])c2)c(C)c1`, for which the inhibition is 2.21% (inactive).
Same read-out and setting: the figure for `COc1ccc(NS(=O)(=O)c2cc([N+](=O)[O-])ccc2NN=Cc2ccccc2OCC(=O)O)cc1` is -8.26% (inactive).
With `O=C(O)COc1ccccc1C=NNc1ccc([N+](=O)[O-])cc1S(=O)(=O)Nc1ccc(Cl)cc1`, the inhibition is 35% (inactive).
The same measure, in the same setting: the figure for `CNC(=O)N(O)C1N(/N=C/c2ccc(C)cc2)C(=S)SC1(C)C` (centres undefined) is -3.93% (inactive); for `O=C(CCOc1ccccc1)NNC(=O)c1ccccc1` it is -4.63% (inactive); for `Cc1ccc(C)c(C(=O)CCC(=O)Nc2cccnc2)c1` it is -3.23% (inactive).
As for `CC1=C(C#N)C(=O)NC1(C)O` (centres undefined), the inhibition was 5.14% (inactive).
Same read-out and setting: the figure for `COc1ccc(N(CC(=O)N2CCN(Cc3ccccc3)CC2)S(=O)(=O)c2ccccc2)cc1` is -5.2% (inactive); for `O=C(c1cccs1)N(Cc1ccco1)C1CCS(=O)(=O)C1` (centres undefined) it is -4.01% (inactive).
For the molecule `O=C(Nc1ccccc1)c1ccccc1NC(=O)[C@H]1CCCC[C@H]1C(=O)O`, the inhibition was -3.92% (inactive). For the same molecule, under setting [1], the inhibition is -1.53%.
In the case of `CCC(C)Sc1cc(-c2nc3ccc(Cl)cn3c2NC2CCCCC2)ccc1OC` (centres undefined), the inhibition was -12.6% (inactive).
For `Cc1cc(OC(C)C(=O)NC2CCN(Cc3ccccc3)CC2)c2c(C)cc(=O)oc2c1` (centres undefined), the inhibition is -2.72% (inactive).
In the case of `CCCCOC(=O)C1=C(C)NC(=O)NC1c1ccc(OC)cc1` (centres undefined), the inhibition was -0.39% (inactive).
`Cn1cc(C(=O)Nc2ccc(F)c(F)c2)cn1`: the inhibition is 0% (inactive).
On the same count and under the same terms, in the case of `COCC(=O)Nc1ccc(N2CCCC2)c(S(=O)(=O)Nc2ccccc2OC)c1` it was -9.92% (inactive).
